Data on 38 compounds can be found in PubChem BioAssay (Tox21).

Values joined by “and” are separate entries in the source; they are usually repeats but may differ in a detail not shown here. Equal entries are not always repeated. Results filed as inconclusive are left out. Active and inactive are the calls of the source. The call rests on the fitted dose curve; in most records, active means well fitted cell-killing curve with a large enough effect in the repeat runs; inconclusive means weak or mixed curves, or effect the other way; inactive means flat fitted curve, though single readings scatter.
On the % scale 0 is the no-effect control and ±100 the full control effect; potency means the concentration at half of the fitted maximal effect.

This assay is described as follows: qHTS RealTime-Glo MT Cell Viability Assay in HEK293 cells - 24 hour (AID 1224886). Further: nearly all actives have a fitted effect of over 50% in size. On activity change, negative = cytotoxicity: top concentration of the series differs between compounds. The conditions noted are these: RealTime-Glo luminescence; series mostly up to 76.8 µM; activity change, negative = cytotoxicity: at the top concentration. The procedure, abridged: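 Tox21 10K qHTS, HEK293, 600 cells/well, RealTime-Glo reagent co-dispensed with cells; 5 h preincubation, compound by pintool, 37 C, luminescence at 0–40 h.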
Background: Quantitative high-throughput screening tests each substance at several concentrations.
Regarding `CCCCCCCCCCCCCCCCCCn1cc[n+](C)c1`, the Potency is 15.4 µM (active).

In the case of `COC[C@H](C)N(C(=O)CCl)c1c(C)csc1C`, the “activity change, negative = cytotoxicity” value was 21.7% (inactive).

For `C[C@H]1CC[C@@H]2[C@@H](C)[C@H]3[C@H](C[C@H]4[C@@H]5CC=C6CC(O[C@@H]7O[C@H](CO)[C@H](O)[C@H](O[C@@H]8O[C@H](CO)[C@@H](O)[C@H](O)[C@H]8O)[C@H]7O[C@H]7O[C@@H](C)[C@H](O)[C@@H](O)[C@H]7O)CC[C@]6(C)[C@H]5CC[C@]34C)N2C1` (stereo partly drawn), the Potency is 12.7 µM (active).

Regarding `Cc1cc(C)cc(OP(=O)(Oc2cc(C)cc(C)c2)Oc2cc(C)cc(C)c2)c1`, the “activity change, negative = cytotoxicity” value is -19.1% (inactive).

On to `Cc1ccc(C(=O)Cl)cc1`, for which the “activity change, negative = cytotoxicity” value was -3.69% (inactive).

`COP(N)(=S)OC`: the “activity change, negative = cytotoxicity” value was 3.81% (inactive).

As to `NNC(=O)c1ccccc1`, the “activity change, negative = cytotoxicity” value was -1.23% (inactive).

For the compound `CCN`, the “activity change, negative = cytotoxicity” value was 19.6% (inactive).

For the compound `N#Cc1ccccc1N`, the “activity change, negative = cytotoxicity” value is -2.17% (inactive).

Consider `CN(CCCC(O)c1cccnc1)N=O` (stereo not drawn), for which the “activity change, negative = cytotoxicity” value was -1.01% (inactive).

Regarding `S=C=Nc1cccc2ccccc12`, the “activity change, negative = cytotoxicity” value is -2.76% (inactive).

As for `O=C(CCCN1CCC2(CC1)C(=O)NCN2c1ccccc1)c1ccc(F)cc1`, the Potency is 10.7 µM (active).

On to `CC(C)(C)OO`, for which the “activity change, negative = cytotoxicity” value is 12.4% (inactive).

For `C[C@]12CC[C@@H]3c4ccc(OC(=O)N(CCCl)CCCl)cc4CC[C@H]3[C@@H]1CC[C@@H]2O`, the “activity change, negative = cytotoxicity” value is -0.722% [at 35.3 µM] (inactive).

For the compound `ClCCN1CCOCC1`, the “activity change, negative = cytotoxicity” value was -22% (inactive).

With `[Hg+2].[I-].[I-]`, the Potency is 3.09 µM (active).

`Cl/C=C\CCl`: the “activity change, negative = cytotoxicity” value was 8.62% (inactive).

Regarding `CC(O)C#N` (stereo not drawn), the “activity change, negative = cytotoxicity” value was -1.1% (inactive).

Regarding `c1ccc(OCC2CO2)cc1` (stereo not drawn), the “activity change, negative = cytotoxicity” value was 8.04% (inactive).

As to `ClC1=C(Cl)[C@]2(Cl)[C@@H]3[C@@H]4C[C@@H]([C@H]5O[C@@H]45)[C@@H]3[C@@]1(Cl)C2(Cl)Cl`, the Potency was 21.9 µM (active).

Consider `CCOCCOC(C)=O`, for which the “activity change, negative = cytotoxicity” value is 12.8% (inactive).

As to `CCC[CH2][Sn]([CH2]CCC)([CH2]CCC)[O]C(=O)c1ccccc1`, the Potency was 0.389 µM (active).

As for `CCCCCCCCCCBr`, the “activity change, negative = cytotoxicity” value was -9.9% (inactive).

As to `Oc1ccc(I)cc1`, the “activity change, negative = cytotoxicity” value is -11.5% (inactive).

For `O=c1[nH]c2ccccc2n1CCCN1CCC(n2c(=O)[nH]c3cc(Cl)ccc32)CC1`, the Potency is 9.52 µM (active).

As to `Cc1cc(Cl)ccc1O[C@H](C)C(=O)O`, the “activity change, negative = cytotoxicity” value was -2.08% (inactive).

On to `CCCCCCCCCCCCCN1CC(C)OC(C)C1` (stereo not drawn), for which the “activity change, negative = cytotoxicity” value is -3.3% (inactive).

On to `O=c1ssc(Cl)c1Cl`, for which the Potency was 15.5 µM (active).

Take `C[C@@H](Oc1ccc(Cl)cc1Cl)C(=O)O`: the “activity change, negative = cytotoxicity” value was -5.71% (inactive).

Consider `COP(=O)(CCC(=O)NCO)OC`, for which the “activity change, negative = cytotoxicity” value was 5.91% (inactive).

As to `C=COCCCl`, the “activity change, negative = cytotoxicity” value is 16% (inactive).

Consider `CNC(C)Cc1ccc2c(c1)OCO2` (stereo not drawn), for which the “activity change, negative = cytotoxicity” value is -3.38% (inactive).

As for `CCCSP(=O)(OCC)SCCC`, the “activity change, negative = cytotoxicity” value is 2.78% (inactive).

For `CCS(=O)(=O)c1cccnc1S(=O)(=O)NC(=O)Nc1nc(OC)cc(OC)n1`, the “activity change, negative = cytotoxicity” value is 4.37% (inactive).

As for `CCCCCCCCCCCCCCCC[N+](C)(C)C`, the Potency was 9.42 µM (active) and 21.9 µM (active) and 9.52 µM (active).

Consider `O=c1[nH]c2ccccc2n1C1CCN(CCCC(c2ccc(F)cc2)c2ccc(F)cc2)CC1`, for which the Potency was 12.3 µM (active) and 16.9 µM (active).

Consider `CCOP(=S)(OCC)SCS(=O)(=O)C(C)(C)C`, for which the “activity change, negative = cytotoxicity” value was -13.4% (inactive).

For `CC(=O)Nc1ccc2c(c1)Cc1ccccc1-2`, the “activity change, negative = cytotoxicity” value was -13.9% (inactive).
